# HT1080 IDH1KD tx: toxicity to HT-1080 IDH1 knockdown cells (counter line). HT-1080 IDH1 knockdown viability, ATP luminescence, 48 h. Potency, µM (doses to about 46.1 µM), for inactives: at the top dose activity, negative = toxicity, most hits filed as cytotoxic. 360,000 compounds, 2% hits. AID 686971;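 also: 0% = DMSO wells and -100% = cell-free medium wells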
#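 Using the IDH1-knockdown HT-1080 line run in the same batch and compound series as the NT line, viability after 48 h at 37 °C was determined by CellTiter-Glo luminescence and expressed as % activity.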
# HT1080NT lethal: kills 2HG-producing HT-1080-NT fibrosarcoma cells; HT-1080-NT fibrosarcoma viability, CellTiter-Glo ATP luminescence, 48 h; Potency, µM (doses to about 46.1 µM), for the others: top-dose activity, negative = less viability, hits mostly cytotoxic; 360,000 compounds, 1.6% hits; AID 686970;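 also: NT is the 2HG producing partner of a matched IDH1 knockdown line; 0% = DMSO-treated cells and -100% = media-only wells without cells; nearly all actives have a fitted effect of over 55% in size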
#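 Fibrosarcoma NT cells, 750 per well in 5% FBS RPMI, were exposed to compound for 48 hours. Viability: CellTiter-Glo luminescence.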
# KB-3-1 cytotox: KB-3-1 parental cell cytotoxicity | 400,000 compounds, 1.4% hits | AID 1347075 | Potency, µM (series often up to 46.1 µM), actives largely listed as cytotoxic | KB-3-1 viability, CellTiter-Glo ATP luminescence, 72 h; also: nearly all actives have a fitted effect of over 60% in size
#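 Multi-concentration cytotoxicity screen in KB-3-1 cells grown in DMEM lacking phenol red with 10% FBS. After 72 h at 37 °C with compound, ATP-dependent luminescence was recorded.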
# TDP1 cell noCPT: qHTS for Inhibitors of human tyrosyl-DNA phosphodiesterase 1 (TDP1): qHTS in cells in absence of CPT; DT40 Tdp1-/- hTDP1 cells, no CPT, ATP luminescence, 48 h; Potency, µM (top dose mostly 46.2 µM), for inactives: at the top dose activity change, negative = growth inhibition, usual class: inhibitors; 420,000 compounds, 15% hits; AID 686978, 2013; also: nearly all actives have a fitted effect of over 55% in size
#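 Seeded 400 DT40-hTDP1 cells/well (vehicle DMSO, no 20 nM CPT); pinned compounds; ≥48 hr at 37 °C; CellTiter-Glo luminescence as viability measure.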
# TDP1 cell CPT: growth inhibition of DT40 Tdp1-/-;hTDP1 cells with camptothecin (screen for TDP1 inhibitors). chicken DT40 Tdp1-/-;hTDP1 cells + 20 nM CPT, ATP luminescence, 48 h. Potency, µM (doses to about 46.2 µM), for the others: at the top dose activity change, negative = growth inhibition, most hits filed as inhibitors. 420,000 compounds, 12% hits. AID 686979; also: nearly all actives have a fitted effect of over 55% in size
#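 Cell growth measured by CellTiter-Glo luminescence after a minimum 48 h, 37 C compound exposure with 20 nM CPT in Tdp1-knockout DT40 cells stably expressing hTDP1, seeded 400/well; qHTS titration format.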
# KB-V1 cytotox: KB-V1 MDR subline cytotoxicity; AID 1347076; 400,000 compounds, 3.4% hits; KB-V1 MDR cells viability, CellTiter-Glo, 72 h; Potency, µM (titrated, usually from 46.1 µM), usual class: cytotoxic; also: nearly all actives have a fitted effect of over 60% in size
#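 Compound-treated KB-V1 multidrug-resistant cells, 72 h, 37 degrees C; viability by CellTiter-Glo. Fitted qHTS curves give the values.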
# * marks the source's active call; other numbers are inactive results; i = inactive; ? = inconclusive; . = no result shown; [ ] = remark or other dose. Rows were chosen to be rich in hits. Some 19% of all compounds tested hit in one or more screens of this group. Calls follow the shape of the dose curve; as a rule, active = well fitted curve in the direction sought with a large enough effect; inconclusive = small, poorly fitted or top-dose-only effect, or another doubt; inactive = no such curve, though single readings can be large; an effect the other way counts as inactive or inconclusive. Unless noted, % is scaled to controls: 0 for no effect and ±100 for the full control effect; potency is read from the fitted curve at half-maximal effect.
SMILES,HT1080 IDH1KD tx,HT1080NT lethal,KB-3-1 cytotox,TDP1 cell noCPT,TDP1 cell CPT,KB-V1 cytotox
Cc1nc2nc(C)c(NS(=O)(=O)c3ccc(C4CCCCC4)cc3)c(=O)n2[nH]1,0.0%,0.0%,i,-10.0%,6.4%,?
CCCCCC(=O)Nc1nc(C)c(-c2csc(Nc3ccc(Cl)cc3)n2)s1,?,-23.0%,i,13µM*,?,i
CC1C(=O)Nc2ccc(S(=O)(=O)N3CCCCC3)cc2NC1=O (configuration not stated),.,.,.,?,-13.3%,.
Cn1cnc(S(=O)(=O)N2CCC(C(=O)Nc3ccc(Cl)c(C(F)(F)F)c3)CC2)c1,.,.,.,13µM*,16.4µM*,.
CC[C@]12c3[nH]c4cc(-c5ccco5)ccc4c3CCN1C(=O)[C@@H](CC(=O)NCCCOC)C[C@@H]2C(=O)N1CCN(C(=O)C2CC2)CC1,5.4%,3.3%,i,?,?,i
CCn1cc(C(=O)O)c(=O)c2cc(F)c(N3CCN(S(=O)(=O)c4ccc(NC(C)=O)cc4)CC3)cc21,6.3%,-0.6%,?,?,-27.4%,i
COc1ccc(/C(C)=N/N=C(N)N)c(OC)c1,-12.3%,-2.9%,?,-25.6%,18.4µM*,i
CC1CCn2c(nc3cc(C(=O)NCc4ccc(OC(C)C)cc4)ccc32)C1 (configuration not stated),.,.,.,23.1µM*,?,.
Cc1cc(-c2csc(Nc3ccccn3)n2)ccc1F,?,?,i,20.6µM*,?,i
COCCN(C(=S)Nc1cc(C)cc(C)c1)C(C)c1cccs1 (configuration not stated),-0.4%,2.5%,i,?,18.4µM*,i
O=C(c1cc(Cl)cc(Cl)c1)N1CCC2CC1c1cc(-c3ccc4c(c3)OCO4)ccc12 (configuration not stated),5.5%,5.2%,i,?,?,i
COc1ccc(C(=O)NCC2CCCN2S(=O)(=O)c2ccccc2)cc1OC (configuration not stated),0.2%,-8.5%,i,-22.0%,-13.1%,i
COc1ccc(-n2cc(-c3ccccc3)c3c(NC4CCCCC4)ncnc32)cc1,.,.,.,11.6µM*,?,.
O=C1CN(C(=O)c2ccc(Cl)c([N+](=O)[O-])c2)c2ccccc2N1,14.2%,4.6%,i,-6.5%,-18.7%,i
COc1ccc(CN(CCC(c2ccccc2)c2ccc(OC(C)C)cc2)C(=O)CCl)cc1OC (configuration not stated),1.64µM*,1.46µM*,10.3µM*,2.91µM*,2.06µM*,8.2µM*
CCC(c1nnnn1C(C)(C)CC)N(CCN1CCOCC1)Cc1cc2cc(C)ccc2[nH]c1=O (configuration not stated),-7.0%,6.9%,i,?,?,i
O=C(CSc1nnc(NC(=O)c2ccc(F)cc2)s1)NC1CCCC1,4.6%,3.5%,i,-0.1%,-1.0%,i
O=C(/C=C/c1c(Cl)nc2ccccn12)N1CCN(c2ccccc2F)CC1,-2.9%,16.0%,i,23.1µM*,-19.3%,i
CCOC(=O)c1cn(Cc2c(C)c(C)c(C)c(C)c2C)nn1,-3.1%,-0.8%,i,23.1µM*,16.4µM*,?
Cc1occc1-c1nnc(SCC(=O)N2CCc3ccccc32)o1,3.5%,-2.3%,i,20.6µM*,16.4µM*,i
CCOC(=O)Nc1cccnc1Sc1ccc(Cl)cc1,-3.1%,1.0%,i,-25.9%,-23.1%,i
Cc1ccccc1CSc1nc(-c2cccc(F)c2)nc2c1Cc1c(CO)cnc(C)c1O2,.,.,i,-10.0%,-8.4%,?
CC(C)C[C@H]1CN=C(Nc2ccccc2)N1CC1CCC1,-2.2%,-1.1%,?,?,?,i
O=S(=O)(Nc1cccc(-n2cnnn2)c1)c1cc(Br)ccc1Br,-25.3%,-20.3%,i,5.9%,-6.9%,5.8µM*
COc1cccc(CN(C)C(=O)c2ccc(Oc3ccccc3)cc2)c1OC,-19.7%,?,i,20.6µM*,25.9µM*,i
SMILES,HT1080 IDH1KD tx,HT1080NT lethal,KB-3-1 cytotox,TDP1 cell noCPT,TDP1 cell CPT,KB-V1 cytotox
Cc1ccc(Nc2c(-c3ccccc3O)nc3ccc(Br)cn23)cc1,.,.,i,-1.5%,-16.0%,i
COc1ccc(-c2cc(C(=O)N3CCN(c4ccccc4F)CC3)c3ccccc3n2)c(OC)c1,-11.3%,-8.9%,i,18.4µM*,?,?
Cc1csc2nc(O)c(C(=O)NCc3ccc4c(c3)OCO4)c(=O)n12,-5.1%,-11.5%,i,23.1µM*,?,?
O=C(c1ccccc1)c1ccccn1,8.1%,1.6%,i,-2.3%,-1.8%,i
CCN(CC)S(=O)(=O)c1cccc(N=Nc2sc(N)nc2C)c1,-27.8%,-24.9%,i,-28.6%,?,i
Cc1ccc(S(=O)(=O)NCc2ccccc2)cc1C(=O)N1CCN(c2ccccc2)CC1,0.9%,-2.7%,14.6µM*,?,?,?
COc1ccccc1NS(=O)(=O)c1cccc(NC(=O)c2[nH]c(C)c(C(C)=O)c2C)c1,-1.3%,-17.8%,?,16.4µM*,?,?
CCOc1cc(C2c3c(oc4ccccc4c3=O)C(=O)N2Cc2ccccc2Cl)ccc1O (configuration not stated),.,.,i,?,?,i
Cc1[nH]c2ccccc2c1/C=N/NC(=O)c1cccc([N+](=O)[O-])c1,-2.8%,0.0%,i,?,-17.1%,i
COCCNC(=O)c1ccc2c(c1)nc(C)n2-c1cccc(Cl)c1,9.0%,16.7%,i,15.9%,-2.8%,i
CC(=O)NC12CC3CC(C1)CC(C(=O)NCC(=O)Nc1c(C)cc(C)cc1C)(C3)C2,-1.7%,-2.7%,i,9.6%,-46.5%,i
Cc1cccnc1C(NC(=O)C1CCN(Cc2cn(C)c3ccccc23)CC1)c1ccc(Cl)cc1 (configuration not stated),?,11.6µM*,?,4.61µM*,4.61µM*,?
